Source: PubChem BioAssay (National Center for Advancing Translational Sciences (NCATS))
Sampled rows, rich in hits. Any-hit rate of the full collection: about 7.9%.
HCV inh = blocks hepatitis C virus. AID 651820. Potency, µM (titrated, usually from 41.8 µM), usual class: inhibitors. Huh7.5.1 HCVcc-Cre infection, luciferase reporter, 44 h. actives 3.4% (n = 340,000); active = well fitted inhibition curve with a large enough effect; inconclusive = small, poorly fitted or top-dose-only effect, or another doubt; inactive = no such curve, though single readings can be large or run the other way
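Whole-lifecycle infectious HCVcc-Cre system; cells 1,000/well, compound then virus (~0.5 moi) added 4 h after plating, 44 h culture. Luciferase read 15 sec following 15 min substrate incubation, room temp.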
FMDV antiviral = foot and mouth disease virus antiviral activity | FMDV antiviral cell-based qHTS | Potency, µM (highest dose often 57.9 µM), most hits filed as inhibitors | actives 1.2% (n = 410,000) | AID 1159524; calls by dose curve; tested in HEK293T cells; also: read-out not given here; nearly all actives have a fitted effect of over 45% in size
Lassa entry inh = inhibitors of Lassa virus binding or cell entry. Lassa virus pseudotype entry inhibition, cell reporter. Potency, µM (series often up to 37.9 µM), usual class: inhibitors. actives 1.2% (n = 300,000); calls by dose curve; tested in HEK293 cells; also: nearly all actives have a fitted effect of over 50% in size
MARV entry inh = inhibitors of Marburg virus binding or cell entry; Marburg virus pseudotyped entry inhibition, cell reporter; AID 540276; actives 1.8% (n = 300,000); Potency, µM (top dose mostly 37.8 µM), usual class: inhibitors; calls by dose curve; tested in HEK293 cells
HCMV antiviral = blocks human cytomegalovirus replication; HFF cells, HCMV-luciferase reporter, 72 h; stronger effect = lower value; activity change, negative = inhibition, % at 57.5 µM; actives 4.5% (n = 410,000); in the data active = activity change below about -60%; inconclusive = no clear call, values can overlap the other calls; inactive = above about -39%
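Screen run at 2 compound doses on HFFs infected with reporter HCMV, MOI 1 PFU/cell. Luciferase activity from cell lysates at 72 h post infection gave inhibition relative to buffer-only and Salinomycin wells.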
Each line names hits and unclear results; the compound was inactive in the other large screens.

N[C@H](CC(=O)O)C(=O)O	none (no result: HCV inh, Lassa entry inh, MARV entry inh, HCMV antiviral)
O=C(NN1C(=O)C2C3c4ccccc4C(c4ccccc43)C2C1=O)C1CC1 (stereo not given)	none
Cc1cc(C(=O)N/N=C/c2ccncc2)c(C)o1	none
CCOc1ccccc1NCc1nnc2n1CCCCC2	none (no result: HCV inh, MARV entry inh)
Cc1ccccc1CNC(=O)CN1C(=O)C2CCCCN2c2ccc(C(=O)N3CCCC3)cc21 (stereo not given)	none (no result: HCV inh, MARV entry inh)
COc1ccc(-c2ccc(-c3noc(C(C)C)n3)c(OC)n2)cc1	HCV inh 1.6µM, Lassa entry inh inconclusive
CC(C)n1c(-c2ccco2)csc1=Nc1cccnc1	HCV inh inconclusive, FMDV antiviral 25.1µM, HCMV antiviral -79.5
Cc1ccc(N/C=C/C(=O)c2cccs2)cc1C	HCV inh inconclusive, FMDV antiviral inconclusive, Lassa entry inh 10µM, MARV entry inh inconclusive
COc1ccccc1NC(=O)Cn1nnc(-c2ccccc2NS(=O)(=O)c2ccccc2)n1	HCV inh inconclusive, FMDV antiviral inconclusive, Lassa entry inh inconclusive, MARV entry inh inconclusive, HCMV antiviral -67
CCOC(=O)C1=C(C)n2c(s/c(=C/c3cccc([N+](=O)[O-])c3)c2=O)=NC1c1ccc(O)c(OC)c1 (stereo not given)	HCV inh 8.9µM, FMDV antiviral inconclusive, Lassa entry inh inconclusive, MARV entry inh inconclusive
COc1ccc(OC)c(CCNC(=O)CN2C(=O)COc3ccc(S(=O)(=O)N4CCOCC4)cc32)c1	MARV entry inh inconclusive, HCMV antiviral -72.4
CC(NC(=O)Cn1ncc(Cl)c(Cl)c1=O)C12CC3CC(CC(C3)C1)C2 (stereo not given)	HCV inh 10µM, FMDV antiviral inconclusive, Lassa entry inh inconclusive, MARV entry inh inconclusive (no result: HCMV antiviral)
CC(=O)Nc1nc(-c2ccc3c(c2)CCN3C(=O)C2CC2)c(C)s1	MARV entry inh inconclusive, HCMV antiviral -98
C/C(=N/Nc1cc(-c2ccccc2)nc(-c2ccccc2)n1)c1ccc(O)cc1	HCV inh inconclusive, MARV entry inh inconclusive, HCMV antiviral -65.4
CN(CCO)C(=O)c1cn(C2CCN(Cc3ccc4ccccc4c3)CC2)nn1	none (no result: HCV inh, Lassa entry inh, MARV entry inh, HCMV antiviral)
COc1ccc(Cl)cc1NC(=O)Nc1cnccn1	HCV inh inconclusive, HCMV antiviral -85 (no result: Lassa entry inh, MARV entry inh)
Cc1ccc(C(=O)N2c3ccccc3Sc3ccccc32)cc1	HCMV antiviral inconclusive (no result: HCV inh, Lassa entry inh, MARV entry inh)
Cc1c(/C=N/Nc2nc3ccccc3[nH]2)c2ccccc2n1C	HCV inh inconclusive, FMDV antiviral inconclusive, Lassa entry inh inconclusive, MARV entry inh inconclusive, HCMV antiviral -96.0
CCN(CC)C(=O)C1=CC(c2ccc3c(c2)OCO3)=NS(=O)(=O)N1C	none (no result: HCV inh)
O=C(Nc1ccc(Cl)cc1Cl)c1cc(S(=O)(=O)N2CCN(c3ccccc3F)CC2)ccc1F	HCMV antiviral -64.6 (no result: HCV inh, MARV entry inh)
Cc1cc(C)c(S(=O)(=O)OC[C@H]2C=CC[C@@H](CCC[C@H]3O[C@H](C(=O)OC(C)C)CC[C@@H]3C)O2)c(C)c1	none (no result: HCV inh, FMDV antiviral, Lassa entry inh, HCMV antiviral)
Cc1ccc(Cl)cc1N1CCN(C(=O)CCCCCn2c(=O)[nH]c3ccccc3c2=O)CC1	Lassa entry inh inconclusive (no result: HCV inh, MARV entry inh)
CS(=O)(=O)c1ccc(Sc2nc3ccccc3s2)c([N+](=O)[O-])c1	HCV inh inconclusive, FMDV antiviral 35.5µM, Lassa entry inh inconclusive, MARV entry inh 11.2µM (no result: HCMV antiviral)
COc1ccc(Cl)cc1C(=O)NCC(c1ccco1)N(C)C (stereo not given)	none
Cc1ccc(CCNC(=O)CN2C(=O)COc3ccc(S(=O)(=O)N4CCCC4)cc32)cc1	HCMV antiviral -87.5 (no result: HCV inh, MARV entry inh)
N#Cc1ccccc1Cn1c(SCC(=O)NCc2ccccc2)nc2ccccc21	Lassa entry inh inconclusive, HCMV antiviral inconclusive (no result: HCV inh, MARV entry inh)
CCCOC(=O)c1ccc(Oc2c(-c3ccc(OC)cc3O)n[nH]c2C)cc1	HCV inh inconclusive, Lassa entry inh 11.2µM
COc1ccc(NC(=O)Nc2cccc(OC)c2)cc1	Lassa entry inh inconclusive (no result: FMDV antiviral)
c1ccc(OCc2noc(CN3CCC(C4CCCCC4)C3)n2)cc1 (stereo not given)	HCMV antiviral -61 (no result: Lassa entry inh, MARV entry inh)
CCCCn1c(C)csc1=Nc1cccnc1	HCMV antiviral -63.3
CN(C)NC(=S)NC1CC2CCC1C2 (stereo not given)	HCMV antiviral -61 (no result: Lassa entry inh, MARV entry inh)
COC(=O)[C@@H]1[C@@H](CO)[C@@H]2Cn3c(cccc3=O)[C@H]1N2Cc1ccccc1OC	none (no result: HCV inh, FMDV antiviral, Lassa entry inh, MARV entry inh)
Cc1nn(-c2cccc(C(F)(F)F)c2)c(Cl)c1/C=N/Nc1cccc(C(=O)O)c1	Lassa entry inh inconclusive, MARV entry inh inconclusive
COc1cccc(/C=N/Nc2nc3ccccc3[nH]2)c1OC	Lassa entry inh inconclusive, MARV entry inh inconclusive
c1cc2n(c1)-c1c(ccc3c1OCO3)CNC2c1ccc2c(c1)OCO2 (stereo not given)	HCV inh inconclusive, MARV entry inh inconclusive
O=C1COc2ccc(-c3csc(NCCc4ccccc4)n3)cc2N1	HCV inh inconclusive, FMDV antiviral 40µM, Lassa entry inh inconclusive, MARV entry inh inconclusive
CCCCN(CC)CCNC(=O)c1cc2c(=O)[nH]c3ccc(C)cc3c2s1	HCV inh inconclusive, Lassa entry inh inconclusive, MARV entry inh 5.01µM, HCMV antiviral -64.6
COc1cc(C#N)c(N=C(SCC#N)N2CCOCC2)cc1OC	Lassa entry inh inconclusive
COc1ccc(Cc2c(C3CCCCC3)nc3cc(C)c(Br)c(C)n23)c(C)c1	none (no result: HCV inh, Lassa entry inh, MARV entry inh)
CC(C)OC(=O)Nc1ccc2nc(-c3cscn3)[nH]c2c1	none (no result: HCV inh, FMDV antiviral, Lassa entry inh, MARV entry inh)
Cc1ccsc1/C=N/Nc1nc2ccccc2[nH]1	none (no result: Lassa entry inh, MARV entry inh)
O=c1c(-c2cccc(F)c2)nc2cncnc2n1Cc1ccccc1Cl	none (no result: HCV inh, Lassa entry inh, MARV entry inh, HCMV antiviral)
c1ccc(-c2nc3ccccc3nc2-c2nc3ccccc3[nH]2)cc1	none (no result: HCV inh, FMDV antiviral, Lassa entry inh, MARV entry inh)
COc1ccc(NC(=O)CCS(=O)(=O)c2cc3c(cc2C)NC(=O)CO3)cc1Cl	Lassa entry inh inconclusive (no result: HCV inh, MARV entry inh)
Cc1cc(N/C=C/C(=O)c2cccs2)ccc1F	HCMV antiviral -101.2 (no result: Lassa entry inh, MARV entry inh)
COC(=O)c1cccc(NC(=O)Nc2ccc(Cl)cc2)c1	HCV inh inconclusive, MARV entry inh inconclusive, HCMV antiviral -67
COCc1nc(-c2ccc(-c3ccccc3)nc2OC)no1	HCV inh 14µM
Cc1ccc(OCC(=O)NCc2n[nH]c(=O)c3ccccc23)cc1	none
C=CCn1cc(/C=N/Nc2nc3ccccc3[nH]2)c2ccccc21	HCV inh inconclusive, Lassa entry inh 4.47µM, MARV entry inh inconclusive
COc1cccc(NC(=O)Nc2cc(Cl)ccc2C)c1	MARV entry inh inconclusive, HCMV antiviral -60
COc1ccc(/C=C2\SC(=S)N(Cc3cccnc3)C2=O)cc1C	MARV entry inh inconclusive
Cc1ccc(/C=N/NC(=O)c2cc(C)oc2C)cc1	HCV inh inconclusive, Lassa entry inh inconclusive, MARV entry inh 10µM, HCMV antiviral inconclusive
Clc1ccc(C(c2ccc(Cl)cc2)n2cc[n+](CC(OCc3ccc(Cl)cc3Cl)c3ccc(Cl)cc3Cl)c2)cc1 (stereo not given)	HCV inh inconclusive, FMDV antiviral inconclusive, MARV entry inh 12.6µM, HCMV antiviral -99.0 (no result: Lassa entry inh)
